Measured values published in PubChem BioAssay (EPA / NIEHS).
Active and inactive are the calls of the source. How the source made its calls: active means hit-call score of the fitted dose curve at least 0.9, where 1 is the maximum; inactive means score below 0.9.

Experiment: CCTE_Simmons_MITO_inhib_resp_rate: CCTE's HepG2 Seahorse XF Respirometric Screening Assay at Inhibited Respiratory State [full ETC block], Simmons Lab (AID 2284006)
Details: actives raise or lower the signal
Method: CCTE_Simmons_MITO is cell-based, respirometric assay using HepG2 cells and a Seahorse XF Analyzer to measure oxygen consumption rates over four temporal phases spanning a total of 72 minutes: pre-injection (pre-treatment), basal (following test compound injection), maximal (following FCCP uncoupler injection), and inhibited (following rotenone/antimycin A injection)CCTE_Simmons_MITO_inhib_resp_rate is one of 4 assay components calculated from the CCTE_Simmons_MITO assay. It is designed to make measurements of inhibited respiration using a form of respirometric reporter, as detected with […] signals by Seahorse XF96 technology. Data from the assay component CCTE_Simmons_MITO_inhib_resp_rate was analyzed at the endpoint, CCTE_Simmons_MITO_inhib_resp_rate_OCR, with bidirectional fitting relative to DMSO as the negative control and baseline of activity. Using a type of respirometric reporter, measures of inhibited respiration for gain or loss-of-signal activity can be used to understand cellular oxygen consumption as it relates to cellular respiration. To generalize the intended target to other relatable targets, this assay endpoint is annotated to the mitochondria intended target family, where the subfamily is respiration.
Test chemicals were administered as a titrated series of 7 concentrations from 125 nM up to 100 uM [final] prior to kinetic endpoint detection at 6 minute intervals [3 min mix followed by 3 minutes measure] for 72 minutes. Three biological replicates of technical singles were run for every chemical concentration tested. Dimethylsulfoxide [DMSO] was used as the vehicle control. The electron transport chain inhibitor fenpyroximate was used as the positive control for decreased basal respiration and was administered as a titrated series of 6 concentrations from 250 nM up to 2.75 uM [final] with technical triplicates for the top concentration only. The uncoupler 2,4-dintirophenol was used as the positive control for increased basal respiration and was administered as a titrated series of 6 concentrations from 938 nM up to 40 uM [final] with technical triplicates for the top concentration only. A Seahorse XF Analzyer is required to measure the response.

Compound | AC50 | outcome
CC[C@H](c1ccc(O)cc1)[C@@H](CC)c1ccc(O)cc1 | 40.4 µM (active) | 
Oc1cc2ccccc2c2ccccc12 | 11.1 µM (active) | 
O=[N+]([O-])c1ccc(O)cc1 |  | inactive
CCCCCCCCCCCCN1CCCC1=O |  | inactive
Cc1cc(CCN2CCN(c3nsc4ccccc34)CC2)cc2c1NC(=O)CC2(C)C |  | inactive
CCCOC(=O)c1ccc(O)cc1 |  | inactive
CCc1nn(C2CCCCC2)c2cc(C3(C#N)CCC(C(=O)O)CC3)ccc12 (stereo not drawn) |  | inactive
Nc1cccc2c(N)cccc12 | 39.8 µM (active) | 
CN1CCN(c2ccccc2/C=C2\SCCN(c3ccc(Cl)c(Cl)c3)C2=O)CC1 |  | inactive
OC1CCC(C2CCCCC2)CC1 (stereo not drawn) |  | inactive
NC(=O)N(O)[C@@H]1C=C[C@H](Oc2cccc(Oc3ccc(F)cc3)c2)C1 |  | inactive
O=C(O)Cc1cc(I)c(Oc2cc(I)c(O)c(I)c2)c(I)c1 |  | inactive
NC(=O)N1C(=O)C(C(=O)c2cc(Cl)cs2)c2cc(F)c(Cl)cc21 (stereo not drawn) |  | inactive
